# According to PubChem BioAssay (Tox21):
# Values joined by “and” are separate entries in the source; they are usually repeats but may differ in a detail not shown here. Identical values can stand only once. Inconclusive results are not listed. Entries that show only a call come without a potency. Some compounds were tested as several samples or in several runs, with calls that do not always agree. Active and inactive are the calls of the source. Calls follow the shape of the dose curve; as a rule, active = well fitted curve in the direction sought with a large enough effect in the repeat runs; inconclusive = weak or mixed curves; inactive = no such curve, though single readings can be large; an effect the other way counts as inactive or inconclusive.
# How the values were obtained:
# [1] = qHTS RealTime-Glo MT Cell Viability Assay in HepG2 cells - 40 hour (AID 1224870); also: nearly all actives have a fitted effect of over 50% in size
# Procedure, shortened: (§1)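 HepG2 cells mixed with RealTime-Glo MT reagents (NanoLuc plus cell-permeant prosubstrate) were seeded at 600 cells/well, incubated 5 h at 37 C/5% CO2, then pinned with compounds in DMSO; nonlytic luminescence tracked viability during 40 h treatment.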
# [2] = A CellTox Green Cytotoxicity Assay to monitor cytotoxicity in HEK293 cells - 40 hour (AID 1224871); also: nearly all actives have a fitted effect of over 45% in size; also: potency is read from the fitted curve at half-maximal effect
# Procedure, shortened: (§2)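 Fluorescence intensity, read at 0, 8, 16, 24, 32 and 40 h of compound treatment, reflected dye binding to DNA of dead HEK293 cells; compounds (23 nL, DMSO) were added 5 h after plating cells with reagent.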
# [3] = qHTS RealTime-Glo MT Cell Viability Assay in HEK293 cells - 16 hour (AID 1224872); also: nearly all actives have a fitted effect of over 50% in size; also: potency is read from the fitted curve at half-maximal effect
# Procedure, shortened: (§3)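 Cells + reagent dispensed (600 cells/well, HEK293) → 5 h at 37 C/5% CO2 → 23 nL compound in DMSO pinned → 40 h at 37 C → luminescence read at 0, 8, 16, 24, 32, 40 h.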
# [4] = qHTS RealTime-Glo MT Cell Viability Assay in HepG2 cells - 8 hour (AID 1224873); also: nearly all actives have a fitted effect of over 55% in size
# Procedure, shortened: as §1
# [5] = qHTS RealTime-Glo MT Cell Viability Assay in HEK293 cells - 40 hour (AID 1224874); conditions: RealTime-Glo luminescence; max response: stronger effect = lower value; also: nearly all actives have a fitted effect of over 50% in size; also: potency is read from the fitted curve at half-maximal effect
# Procedure, shortened: (§4)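 Viable HEK293 cells reduce a cell-permeant prosubstrate; the product diffuses out and is consumed by NanoLuc in the medium to give light. Compounds went in after a 5 h incubation and plates were read over the treatment course.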
# [6] = A CellTox Green Cytotoxicity Assay to monitor cytotoxicity in HEK293 cells - 24 hour (AID 1224875); also: nearly all actives have a fitted effect of over 45% in size; also: potency is read from the fitted curve at half-maximal effect
# Procedure, shortened: as §2
# [7] = A CellTox Green Cytotoxicity Assay to monitor cytotoxicity in HepG2 cells - 16 hour (AID 1224876); also: nearly all actives have a fitted effect of over 45% in size
# Procedure, shortened: (§5)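 Using 1536-well format, dye-containing HepG2 suspension was seeded, allowed 5 h at 37 C/5% CO2, dosed by pintool with compounds, positive and negative controls, and imaged for fluorescence across 40 h.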
# [8] = qHTS RealTime-Glo MT Cell Viability Assay in HepG2 cells - 32 hour (AID 1224877); also: nearly all actives have a fitted effect of over 55% in size
# Procedure, shortened: (§6)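 Real-time, nonlytic viability: 600 HepG2 cells/well mixed with NanoLuc enzyme plus prosubstrate; 5 h settle, compound (DMSO) added by pintool; luminescence monitored over 40 h at 37 C.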
# [9] = A CellTox Green Cytotoxicity Assay to monitor cytotoxicity in HepG2 cells - 24 hour (AID 1224878); also: nearly all actives have a fitted effect of over 45% in size
# Procedure, shortened: as §5
# [10] = A CellTox Green Cytotoxicity Assay to monitor cytotoxicity in HepG2 cells - 40 hour (AID 1224879); also: nearly all actives have a fitted effect of over 40% in size
# Procedure, shortened: as §5
# [11] = qHTS RealTime-Glo MT Cell Viability Assay in HEK293 cells - 0 hour (AID 1224880)
# Procedure, shortened: as §4
# [12] = A CellTox Green Cytotoxicity Assay to monitor cytotoxicity in HEK293 cells - 32 hour (AID 1224881); also: nearly all actives have a fitted effect of over 40% in size; also: potency is read from the fitted curve at half-maximal effect
# Procedure, shortened: as §2
# [13] = A CellTox Green Cytotoxicity Assay to monitor cytotoxicity in HepG2 cells - 0 hour (AID 1224882); also: nearly all actives have a fitted effect of over 35% in size
# Procedure, shortened: as §5
# [14] = A CellTox Green Cytotoxicity Assay to monitor cytotoxicity in HepG2 cells - 32 hour (AID 1224883); also: nearly all actives have a fitted effect of over 50% in size
# Procedure, shortened: as §5
# [15] = A CellTox Green Cytotoxicity Assay to monitor cytotoxicity in HEK293 cells - 8 hour (AID 1224884); also: nearly all actives have a fitted effect of over 35% in size
# Procedure, shortened: as §2
# [16] = qHTS RealTime-Glo MT Cell Viability Assay in HepG2 cells - 16 hour (AID 1224885); also: nearly all actives have a fitted effect of over 50% in size
# Procedure, shortened: as §6
# [17] = qHTS RealTime-Glo MT Cell Viability Assay in HEK293 cells - 24 hour (AID 1224886); also: nearly all actives have a fitted effect of over 50% in size; also: potency is read from the fitted curve at half-maximal effect
# Procedure, shortened: as §3
# [18] = qHTS RealTime-Glo MT Cell Viability Assay in HEK293 cells - 8 hour (AID 1224887); also: nearly all actives have a fitted effect of over 50% in size; also: potency is read from the fitted curve at half-maximal effect
# Procedure, shortened: as §4
# [19] = A CellTox Green Cytotoxicity Assay to monitor cytotoxicity in HEK293 cells - 16 hour (AID 1224888); also: nearly all actives have a fitted effect of over 35% in size; also: potency is read from the fitted curve at half-maximal effect
# Procedure, shortened: as §2
# [20] = qHTS RealTime-Glo MT Cell Viability Assay in HepG2 cells - 0 hour (AID 1224889); also: nearly all actives have a fitted effect of over 50% in size
# Procedure, shortened: as §6
compound,measurement,setting,value
NC(=O)CCCCC(N)=O,Potency,[1],inactive
same,Potency,[2],inactive
same,Potency,[3],inactive
same,Potency,[4],inactive
same,max response,[5],1.27% (inactive)
same,Potency,[6],inactive
same,Potency,[7],inactive
same,Potency,[8],inactive
same,Potency,[9],inactive
same,Potency,[10],inactive
same,Potency,[11],inactive
same,Potency,[12],inactive
same,Potency,[13],inactive
same,Potency,[14],inactive
same,Potency,[15],inactive
same,Potency,[16],inactive
same,Potency,[17],inactive
same,Potency,[18],inactive
same,Potency,[19],inactive
same,Potency,[20],inactive
CCN(CC)CCNC(=O)c1cc(Cl)c(N)cc1OC,Potency,[1],inactive
same,Potency,[2],inactive
same,Potency,[3],inactive
same,Potency,[4],inactive
same,max response,[5],-5.88% (inactive)
same,Potency,[6],inactive
same,Potency,[7],inactive
same,Potency,[8],inactive
same,Potency,[9],inactive
same,Potency,[10],inactive
same,Potency,[11],inactive
same,Potency,[12],inactive
same,Potency,[13],inactive
same,Potency,[14],inactive
same,Potency,[15],inactive
same,Potency,[17],inactive
same,Potency,[19],inactive
same,Potency,[20],inactive
CC12CC3CC(C)(C1)CC(N)(C3)C2,Potency,[1],inactive
same,Potency,[2],inactive
same,Potency,[3],inactive
same,Potency,[4],inactive
same,max response,[5],3.93% (inactive)
same,Potency,[6],inactive
same,Potency,[7],inactive
same,Potency,[8],inactive
same,Potency,[9],inactive
same,Potency,[10],inactive
same,Potency,[11],inactive
same,Potency,[12],inactive
same,Potency,[13],inactive
same,Potency,[15],inactive
same,Potency,[17],inactive
same,Potency,[18],inactive
same,Potency,[19],inactive
same,Potency,[20],inactive
CC(CCc1ccc(O)cc1)NCCc1ccc(O)c(O)c1 (configuration not stated),Potency,[1],inactive
same,Potency,[2],inactive
same,Potency,[3],inactive
same,Potency,[4],inactive
same,max response,[5],-18.1% (inactive)
same,Potency,[6],inactive
same,Potency,[7],inactive
same,Potency,[8],inactive
same,Potency,[9],inactive
same,Potency,[10],inactive
same,Potency,[11],inactive
same,Potency,[12],inactive
same,Potency,[13],inactive
same,Potency,[14],inactive
same,Potency,[15],inactive
same,Potency,[16],inactive
same,Potency,[17],inactive
same,Potency,[18],inactive
same,Potency,[19],inactive
same,Potency,[20],inactive
CC1CCC(C(C)CS)CC1S (configuration not stated),Potency,[1],inactive
same,Potency,[2],49 µM (active)
same,Potency,[3],inactive
same,Potency,[4],inactive
same,max response,[5],10.8% (inactive)
same,Potency,[6],43.6 µM (active)
same,Potency,[7],inactive
same,Potency,[8],inactive
same,Potency,[9],inactive
same,Potency,[10],inactive
same,Potency,[11],inactive
same,Potency,[12],49 µM (active)
same,Potency,[13],inactive
same,Potency,[14],inactive
same,Potency,[16],inactive
same,Potency,[17],inactive
same,Potency,[18],inactive
same,Potency,[19],49 µM (active)
same,Potency,[20],inactive
COc1ccc2nc(S(=O)Cc3ncc(C)c(OC)c3C)[nH]c2c1 (configuration not stated),Potency,[1],inactive
same,Potency,[2],inactive and 1.7 nM (active)
same,Potency,[3],21.6 µM (active) and inactive
same,Potency,[4],inactive
same,Potency,[5],19.3 µM (active)
same,max response,[5],-10.3% (inactive)
same,Potency,[7],inactive
same,Potency,[8],inactive
same,Potency,[9],inactive
same,Potency,[10],inactive
same,Potency,[11],inactive
same,Potency,[12],inactive
same,Potency,[13],inactive
same,Potency,[14],inactive
same,Potency,[15],inactive
same,Potency,[16],inactive
same,Potency,[17],21.6 µM (active) and inactive
same,Potency,[18],24.3 µM (active) and inactive
same,Potency,[19],inactive
same,Potency,[20],inactive
CCOC(=O)Oc1ccc(CCNC(=O)[C@H](CCSC)NC(C)=O)cc1OC(=O)OCC,Potency,[1],inactive
same,Potency,[2],inactive
same,Potency,[3],inactive
same,Potency,[4],inactive
same,max response,[5],14.4% (inactive)
same,Potency,[6],inactive
same,Potency,[7],inactive
same,Potency,[8],inactive
same,Potency,[9],inactive
same,Potency,[10],inactive
same,Potency,[11],inactive
same,Potency,[12],inactive
same,Potency,[13],inactive
same,Potency,[15],inactive
same,Potency,[16],inactive
same,Potency,[17],inactive
same,Potency,[18],inactive
same,Potency,[19],inactive
same,Potency,[20],inactive
C[C@H](CS)C(=O)N1CCC[C@H]1C(=O)O,Potency,[1],inactive
same,Potency,[2],inactive
same,Potency,[3],inactive
same,Potency,[4],inactive
same,max response,[5],9.42% (inactive)
same,Potency,[6],inactive
same,Potency,[7],inactive
same,Potency,[8],inactive
same,Potency,[9],inactive
same,Potency,[10],inactive
same,Potency,[11],inactive
same,Potency,[12],inactive
same,Potency,[13],inactive
same,Potency,[14],inactive
same,Potency,[15],inactive
same,Potency,[16],inactive
same,Potency,[17],inactive
same,Potency,[18],inactive
same,Potency,[19],inactive
same,Potency,[20],inactive
Cc1ccc(S(=O)(=O)NC(=O)NC2CCCCC2)cc1,Potency,[1],inactive
same,Potency,[2],inactive
same,Potency,[3],inactive
same,Potency,[4],inactive
same,max response,[5],4.44% (inactive)
same,Potency,[6],inactive
same,Potency,[7],inactive
same,Potency,[8],inactive
same,Potency,[9],inactive
same,Potency,[10],inactive
same,Potency,[11],inactive
same,Potency,[12],inactive
same,Potency,[13],inactive
same,Potency,[14],inactive
same,Potency,[15],inactive
same,Potency,[16],inactive
same,Potency,[17],inactive
same,Potency,[18],inactive
same,Potency,[19],inactive
same,Potency,[20],inactive
O=C(c1ccccc1)c1ccc(O)cc1,Potency,[1],inactive
same,Potency,[2],inactive
same,Potency,[3],inactive
same,Potency,[4],inactive
same,max response,[5],-20.1% (inactive)
same,Potency,[6],inactive
same,Potency,[7],inactive
same,Potency,[8],inactive
same,Potency,[9],inactive
same,Potency,[10],inactive
same,Potency,[11],inactive
same,Potency,[12],inactive
same,Potency,[13],inactive
same,Potency,[14],inactive
same,Potency,[15],inactive
same,Potency,[16],inactive
same,Potency,[17],inactive
same,Potency,[18],inactive
same,Potency,[19],inactive
same,Potency,[20],inactive
CC(C)N(C)C,Potency,[1],inactive
same,Potency,[2],inactive
same,Potency,[3],inactive
same,Potency,[4],inactive
same,max response,[5],0.0453% (inactive)
same,Potency,[6],inactive
same,Potency,[7],inactive
same,Potency,[8],inactive
same,Potency,[9],inactive
same,Potency,[10],inactive
same,Potency,[11],inactive
same,Potency,[12],inactive
same,Potency,[13],inactive
same,Potency,[14],inactive
same,Potency,[15],inactive
same,Potency,[16],inactive
same,Potency,[17],inactive
same,Potency,[19],inactive
same,Potency,[20],inactive
CC(C)N=C=NC(C)C,Potency,[1],inactive
same,Potency,[2],inactive
same,Potency,[3],inactive
same,Potency,[4],inactive
same,max response,[5],3.08% (inactive)
same,Potency,[6],inactive
same,Potency,[7],inactive
same,Potency,[8],inactive
same,Potency,[9],inactive
same,Potency,[10],inactive
same,Potency,[11],inactive
same,Potency,[12],inactive
same,Potency,[13],inactive
same,Potency,[14],inactive
same,Potency,[15],inactive
same,Potency,[16],inactive
same,Potency,[17],inactive
same,Potency,[18],inactive
same,Potency,[19],inactive
same,Potency,[20],inactive
O=[N+]([O-])c1ccc2ncccc2c1,Potency,[1],inactive
same,Potency,[2],inactive
same,Potency,[3],inactive
same,Potency,[4],inactive
same,max response,[5],2.13% (inactive)
same,Potency,[6],inactive
same,Potency,[7],inactive
same,Potency,[8],inactive
same,Potency,[9],inactive
same,Potency,[10],inactive
same,Potency,[11],inactive
same,Potency,[12],inactive
same,Potency,[13],inactive
same,Potency,[14],inactive
same,Potency,[15],inactive
same,Potency,[16],inactive
same,Potency,[17],inactive
same,Potency,[19],inactive
same,Potency,[20],inactive
